# Results: PubChem BioAssay (NCATS)
# Several values for one entry are separate records, joined by “and”; a condition that tells them apart may be missing. Identical values can stand only once. Records with an inconclusive call do not appear. Where a call stands in place of a potency, no number is given. Activity calls are given as the source filed them. Calls come from the whole dose curve; as a rule, active = well fitted cell-killing curve with a large enough effect; inconclusive = small, poorly fitted or top-dose-only effect, or effect the other way; inactive = no such curve, though single readings can be large or run the other way.
# Assay: qHTS of pediatric cancer cell lines to identify multiple opportunities for drug repurposing: Confirmatory screen for Saos-2 cells (AID 1347127); note: nearly all actives have a fitted effect of over 60% in size
# Settings: Saos-2 osteosarcoma cell viability; series mostly up to 45.9 µM
# How it was run: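 Cells (500-1,000/well) rested 5 h, then received compounds for 48 h; metabolically active cells were measured by CellTiter-Glo luminescence. Final concentrations spanned up to 46 µM (MIPE, 11-point) or 0.59 nM-46 µM (NPC, 8-point) in primary screens, 11-point in follow-ups.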
# Potency is the fitted concentration of half-maximal effect.
row,SMILES,Potency
1,CC(C)NCC(O)c1ccc(NS(C)(=O)=O)cc1 (stereo unspecified),inactive
2,COC(=O)Nc1nc2ccc(Sc3ccccc3)cc2[nH]1,1.31 µM (active)
3,COc1cc2c(Nc3ccc(Br)cc3F)ncnc2cc1OCC1CCN(C)CC1,inactive
4,CCCCOc1ccc(CC(=O)NO)cc1,inactive
5,CC(C)(C)C(=O)OCOP(=O)(COCCn1cnc2c(N)ncnc21)OCOC(=O)C(C)(C)C,14.7 µM (active)
6,CC(C)(C#N)c1cc(Cn2cncn2)cc(C(C)(C)C#N)c1,inactive
7,COc1cc([C@@H]2c3cc4c(cc3[C@H](O)[C@H]3COC(=O)[C@H]23)OCO4)cc(OC)c1OC,0.0414 µM (active)
8,CCOC(=O)c1ccc(C#Cc2ccc3c(c2)C(C)(C)CCS3)nc1,inactive
9,Nc1nc(F)nc2c1ncn2[C@@H]1O[C@H](CO)[C@@H](O)[C@@H]1O,928 nM (active) and 1.17 µM (active)
10,Nc1nc(N)nc(-c2cc(Cl)ccc2Cl)n1,inactive
11,NC(=O)c1cccnc1,inactive
12,COC(=O)Nc1nc2ccc(S(=O)c3ccccc3)cc2[nH]1 (stereo unspecified),1.47 µM (active)
13,CCOC(=O)[C@H](CCc1ccccc1)N[C@H]1CS[C@H](c2cccs2)CN(CC(=O)O)C1=O,inactive
14,CC(C)C[C@H](NC(=O)[C@H](CCc1ccccc1)NC(=O)CN1CCOCC1)C(=O)N[C@@H](Cc1ccccc1)C(=O)N[C@@H](CC(C)C)C(=O)[C@@]1(C)CO1,0.117 µM (active)
15,COc1nc(N)nc2c1ncn2[C@@H]1O[C@H](CO)[C@@H](O)[C@@H]1O,inactive
16,CC(C(=O)O)c1ccc2c(c1)CC(=O)c1ccccc1S2 (stereo unspecified),inactive
